Active and inactive are the calls of the source. How the source made its calls: active means hit-call score of the fitted dose curve at least 0.9, where 1 is the maximum; inactive means score below 0.9.
Legend:
[1] = ATG_CRE_CIS: Attagene CIS-FACTORIAL HepG2 Assay for human cAMP Responsive Element (CRE) binding protein 3 (AID 2282926); details: HepG2 CRE cis-reporter, Attagene multiplexed mRNA; actives raise or lower the signal
In short: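 Endogenous transcription factor activity read via CRE-regulated reporter transcripts in transfected HepG2 cells. After 24 h exposure, RNA was reverse-transcribed, amplified, fluorescently labelled and sized by capillary electrophoresis; gain or loss fitted against DMSO.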

[2] = molecular target: CCAAT/enhancer-binding protein beta (Homo sapiens) (UniProt P17676); assay: ATG_C_EBP_CIS: Attagene CIS-FACTORIAL HepG2 Assay for human CCAAT/Enhancer Binding Protein (C/EBP) beta (AID 2282927); details: HepG2 Attagene cis-factorial transcription factor reporter; actives raise or lower the signal
In short: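 HepG2, transient MRTU transfection, 24 h treatment. RT-PCR plus CE fluorescence; DMSO negative control, bidirectional fit.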

[3] = ATG_CMV_CIS: Attagene CIS-FACTORIAL HepG2 Assay for human CMV (Internal Marker) (AID 2282928); details: HepG2 CMV promoter reporter, transcription factor profiling; actives raise or lower the signal;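 further: endpoint acts as a background internal control marker rather than a target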
In short: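 Readout: fluorescent reporter cDNA fragments separated by capillary electrophoresis after RT-PCR and HpaI cut. Cells: HepG2 carrying transfected cis-promoter reporter constructs, dosed 24 h. Endpoint serves as background internal-marker control, fit bidirectionally versus DMSO.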

[4] = ATG_DR4_LXR_CIS: Attagene CIS-FACTORIAL HepG2 Assay for human Liver X Receptor (LXR), DR4 submotif (AID 2282929); details: HepG2 Attagene DR4 cis-reporter, mRNA transcription; actives raise or lower the signal
In short: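 Endogenous factor activity at a DR4 cis-element is read as reporter mRNA in transiently transfected HepG2 cells. Exposure lasts 24 h; transcripts are amplified, fluorescently labelled and sized by capillary electrophoresis, with DMSO as baseline.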

[5] = ATG_AP_2_CIS: Attagene CIS-FACTORIAL HepG2 Assay for human Activator Protein 2 (AP-2) (AID 2282932); details: HepG2 AP-2 cis-reporter, Attagene transcription factor profiling; actives raise or lower the signal
In short: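 Liver-derived HepG2 line, cis-reporter system measuring endogenous factors; 24 h dosing; reporter mRNA detected by fluorescent RT-PCR and capillary electrophoresis.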

[6] = ATG_E_Box_CIS: Attagene CIS-FACTORIAL HepG2 Assay for human Enhancer Box (E-box) (AID 2282936); details: HepG2 E-box cis-reporter transcription, actives raise or lower the signal
In short: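 In this cell-based setup, HepG2 cells bearing transfected promoter-driven reporter units were exposed to chemicals for 24 h; reporter transcripts were amplified, 6-FAM-labelled, cut with HpaI and sized by capillary electrophoresis.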

[7] = ATG_EGR_CIS: Attagene CIS-FACTORIAL HepG2 Assay for human Early Growth Response 1 (EGR1) (AID 2282938); details: HepG2 Attagene CIS-FACTORIAL EGR reporter mRNA; actives raise or lower the signal
In short: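 HepG2, transient MRTU transfection (cis promoters), 24 h compound. RNA → RT (oligo-dT) → PCR → 6-FAM labelling → HpaI cut → CE fluorescence. Bidirectional fit, DMSO baseline.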

[8] = ATG_M_19_CIS: Attagene CIS-FACTORIAL HepG2 Assay for M19 Transcription Factor (Internal Marker) (AID 2282939); details: HepG2 Attagene CIS-FACTORIAL M19 internal marker reporter; actives raise or lower the signal
In short: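 Signals come from fluorescence of labelled reporter-specific PCR fragments resolved by capillary electrophoresis, following 24 h treatment of HepG2 cells transfected with cis-promoter reporter units; activity was fitted in both directions relative to DMSO.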

[9] = ATG_Ets_CIS: Attagene CIS-FACTORIAL HepG2 Assay for human Erythroblast Transformation Specific (ETS) (AID 2282941); details: HepG2 ETS cis-reporter transcription, actives raise or lower the signal
In short: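 RT-PCR/capillary electrophoresis fluorescence read-out of reporter mRNA; HepG2 transient multi-reporter transfection; 24 h compound exposure; gain or loss of signal fitted bidirectionally relative to DMSO.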

[10] = molecular target: Hepatocyte nuclear factor 3-beta (Homo sapiens) (UniProt Q9Y261); assay: ATG_FoxA2_CIS: Attagene CIS-FACTORIAL HepG2 Assay for human Forkhead box A2 (FOXA2) (AID 2282942); details: HepG2 cis-reporter transcription factor activity, 24 h; actives raise or lower the signal
In short: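 Cells: HepG2, transient multiplex reporter transfection. Exposure 24 h. Detection: reporter-specific RT-PCR, fluorescent labelling, restriction digest, capillary electrophoresis. Analysis: bidirectional curve fit, DMSO as negative control.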

[11] = ATG_FoxO_CIS: Attagene CIS-FACTORIAL HepG2 Assay for human Forkhead box O (FoxO) (AID 2282943); details: HepG2 Attagene cis-reporter, FoxO element, mRNA; actives raise or lower the signal
In short: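 Transfected HepG2 reporter cells exposed to test chemical for 24 h; reporter RNA measured by reverse transcription, PCR and fluorescent capillary electrophoresis; curves fitted for increases and decreases against DMSO.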

[12] = ATG_GATA_CIS: Attagene CIS-FACTORIAL HepG2 Assay for human GATA Binding Protein (AID 2282944); details: HepG2 GATA cis-element reporter, Attagene multiplex mRNA; actives raise or lower the signal
In short: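 After transfecting HepG2 cells with multiple cis-regulated reporter units, chemicals are dosed for 24 h; isolated RNA undergoes RT-PCR and fluorescent labeling before capillary electrophoresis, with activity expressed against DMSO.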

[13] = ATG_M_32_CIS: Attagene CIS-FACTORIAL HepG2 Assay for M32 Transcription Factor (Internal Marker) (AID 2282949); details: HepG2 Attagene cis-factorial M32 reporter, mRNA; actives raise or lower the signal;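 further: background control marker of the multiplexed CIS panel rather than a real target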
In short: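 HepG2 transfectants (cis-regulated reporter transcription units) dosed 24 h. Reporter mRNA by RT-PCR plus CE, analysed as gain or loss relative to DMSO.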

[14] = ATG_M_06_CIS: Attagene CIS-FACTORIAL HepG2 Assay for M06 Transcription Factor (Internal Marker) (AID 2282950); details: HepG2 Attagene CIS-FACTORIAL M06 internal marker reporter; actives raise or lower the signal
In short: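 HepG2 liver cells, 24 h exposure. Reporter transcripts from transfected cis-element constructs quantified by RT-PCR/capillary electrophoresis fluorescence. Bidirectional curve fit against DMSO.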

[15] = ATG_PXRE_CIS: Attagene CIS-FACTORIAL HepG2 Assay for human Pregnane X Receptor Element (PXRE) (AID 2282957); details: HepG2 Attagene CIS-FACTORIAL PXRE reporter, mRNA; actives raise or lower the signal
In short: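 Reporter transcripts under endogenous PXR-responsive cis-regulation quantified from total RNA of transfected HepG2 cells 24 h post-dosing, via RT-PCR with fluorescent primer extension and capillary electrophoresis. Gain or loss of signal fitted against DMSO baseline.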

[16] = ATG_Sox_CIS: Attagene CIS-FACTORIAL HepG2 Assay for human SRY-box transcription factor (SOX) (AID 2282960); details: HepG2 Attagene cis-factorial SOX reporter, mRNA; actives raise or lower the signal
In short: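 Cells were transfected with reporter constructs under cis-regulatory promoters, then exposed to chemicals for 24 h. Reporter transcripts were quantified by fluorescence after RT-PCR and capillary electrophoresis; activity was fitted in both directions against DMSO.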

[17] = molecular target: Transcription factor Sp1 (Homo sapiens) (UniProt P08047); assay: ATG_Sp1_CIS: Attagene CIS-FACTORIAL HepG2 Assay for human Specificity Protein 1 (Sp1) (AID 2282961); details: HepG2 Sp1 cis-reporter transcription, actives raise or lower the signal
In short: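 Measures mRNA induction of an Sp1-linked reporter in HepG2 cells 24 h post-dosing. Multiplexed reporters read by RT-PCR and capillary electrophoresis; DMSO serves as negative control and baseline.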

[18] = ATG_SREBP_CIS: Attagene CIS-FACTORIAL HepG2 Assay for human Sterol Regulatory Element Binding (SREBP) (AID 2282962); details: HepG2 Attagene cis-factorial SREBP reporter, mRNA; actives raise or lower the signal
In short: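 Readout: fluorescent reporter-transcript peaks resolved by capillary electrophoresis after RT-PCR. Cells were human HepG2 carrying transfected cis-promoter reporter constructs, dosed for 24 h. Gain or loss of signal was fitted against DMSO controls.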

[19] = molecular target: Signal transducer and activator of transcription 3 (Homo sapiens) (UniProt P40763); assay: ATG_STAT3_CIS: Attagene CIS-FACTORIAL HepG2 Assay for human Signal Transducer and Activator of Transcription 3 (STAT3) (AID 2282963); details: HepG2, Attagene cis-factorial STAT3 reporter transcription; actives raise or lower the signal
In short: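 Fluorescence intensity of 6-FAM-labelled reporter fragments, separated by capillary electrophoresis after RT-PCR, gave the signal. Cells were HepG2 transfected with cis-element reporter units and treated 24 h; fitting was bidirectional relative to DMSO.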

[20] = ATG_TA_CIS: Attagene CIS-FACTORIAL HepG2 Assay for human TA Basal Promoter (AID 2282964); details: HepG2 Attagene CIS-factorial TA basal promoter reporter; actives raise or lower the signal
In short: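 Fluorescence from labelled RT-PCR reporter fragments, separated by capillary electrophoresis, gives the signal. Cells: HepG2 transiently carrying multiple reporter units, 24 h chemical dosing. Gain or loss relative to DMSO.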

Measured: AC50

Sequence of Transcription factor Sp1 (Homo sapiens) (P08047 whole entry, looked up): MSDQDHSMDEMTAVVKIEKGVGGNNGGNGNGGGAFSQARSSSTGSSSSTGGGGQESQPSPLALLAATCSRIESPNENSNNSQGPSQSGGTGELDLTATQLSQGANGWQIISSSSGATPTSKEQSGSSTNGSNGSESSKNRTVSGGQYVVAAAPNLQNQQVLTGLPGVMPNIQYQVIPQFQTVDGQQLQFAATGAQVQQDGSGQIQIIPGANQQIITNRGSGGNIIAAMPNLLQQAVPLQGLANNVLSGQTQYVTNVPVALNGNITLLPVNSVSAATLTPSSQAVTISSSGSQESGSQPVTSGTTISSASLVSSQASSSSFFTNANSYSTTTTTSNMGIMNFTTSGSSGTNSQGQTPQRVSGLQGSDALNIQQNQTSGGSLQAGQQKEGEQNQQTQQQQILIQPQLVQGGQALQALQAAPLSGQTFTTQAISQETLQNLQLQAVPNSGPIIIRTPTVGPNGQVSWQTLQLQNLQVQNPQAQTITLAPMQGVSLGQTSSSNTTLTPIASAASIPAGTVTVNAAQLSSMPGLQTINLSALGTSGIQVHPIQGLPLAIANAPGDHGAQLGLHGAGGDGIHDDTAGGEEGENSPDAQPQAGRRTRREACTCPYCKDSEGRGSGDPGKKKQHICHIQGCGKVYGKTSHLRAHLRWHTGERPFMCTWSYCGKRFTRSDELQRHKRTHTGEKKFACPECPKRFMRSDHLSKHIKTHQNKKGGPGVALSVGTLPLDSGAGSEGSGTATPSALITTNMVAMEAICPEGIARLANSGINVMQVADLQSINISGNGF
Sequence of CCAAT/enhancer-binding protein beta (Homo sapiens) (P17676 whole entry, looked up): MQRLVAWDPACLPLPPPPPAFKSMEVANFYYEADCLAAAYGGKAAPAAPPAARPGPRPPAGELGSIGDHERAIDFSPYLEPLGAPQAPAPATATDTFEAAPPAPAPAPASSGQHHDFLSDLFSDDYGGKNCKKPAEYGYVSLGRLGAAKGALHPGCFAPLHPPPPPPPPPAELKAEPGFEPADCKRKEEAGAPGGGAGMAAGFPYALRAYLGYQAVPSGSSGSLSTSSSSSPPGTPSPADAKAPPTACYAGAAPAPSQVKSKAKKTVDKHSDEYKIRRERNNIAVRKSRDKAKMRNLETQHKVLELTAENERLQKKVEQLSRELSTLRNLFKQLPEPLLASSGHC
Sequence of Hepatocyte nuclear factor 3-beta (Homo sapiens) (Q9Y261 whole entry, looked up): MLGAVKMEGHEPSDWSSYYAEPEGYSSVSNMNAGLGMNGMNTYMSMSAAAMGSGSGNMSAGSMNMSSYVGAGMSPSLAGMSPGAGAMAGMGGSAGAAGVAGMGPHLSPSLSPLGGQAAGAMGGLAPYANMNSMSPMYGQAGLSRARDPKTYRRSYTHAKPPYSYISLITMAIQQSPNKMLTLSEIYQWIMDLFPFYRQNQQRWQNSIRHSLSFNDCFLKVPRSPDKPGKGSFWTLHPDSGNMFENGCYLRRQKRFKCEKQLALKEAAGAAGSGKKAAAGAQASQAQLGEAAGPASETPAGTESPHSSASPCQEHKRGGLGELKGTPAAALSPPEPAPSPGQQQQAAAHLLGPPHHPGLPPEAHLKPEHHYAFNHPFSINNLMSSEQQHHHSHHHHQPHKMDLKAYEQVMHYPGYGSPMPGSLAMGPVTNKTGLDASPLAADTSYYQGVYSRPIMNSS
Sequence of Signal transducer and activator of transcription 3 (Homo sapiens) (P40763 whole entry, looked up, the tested form may be a part): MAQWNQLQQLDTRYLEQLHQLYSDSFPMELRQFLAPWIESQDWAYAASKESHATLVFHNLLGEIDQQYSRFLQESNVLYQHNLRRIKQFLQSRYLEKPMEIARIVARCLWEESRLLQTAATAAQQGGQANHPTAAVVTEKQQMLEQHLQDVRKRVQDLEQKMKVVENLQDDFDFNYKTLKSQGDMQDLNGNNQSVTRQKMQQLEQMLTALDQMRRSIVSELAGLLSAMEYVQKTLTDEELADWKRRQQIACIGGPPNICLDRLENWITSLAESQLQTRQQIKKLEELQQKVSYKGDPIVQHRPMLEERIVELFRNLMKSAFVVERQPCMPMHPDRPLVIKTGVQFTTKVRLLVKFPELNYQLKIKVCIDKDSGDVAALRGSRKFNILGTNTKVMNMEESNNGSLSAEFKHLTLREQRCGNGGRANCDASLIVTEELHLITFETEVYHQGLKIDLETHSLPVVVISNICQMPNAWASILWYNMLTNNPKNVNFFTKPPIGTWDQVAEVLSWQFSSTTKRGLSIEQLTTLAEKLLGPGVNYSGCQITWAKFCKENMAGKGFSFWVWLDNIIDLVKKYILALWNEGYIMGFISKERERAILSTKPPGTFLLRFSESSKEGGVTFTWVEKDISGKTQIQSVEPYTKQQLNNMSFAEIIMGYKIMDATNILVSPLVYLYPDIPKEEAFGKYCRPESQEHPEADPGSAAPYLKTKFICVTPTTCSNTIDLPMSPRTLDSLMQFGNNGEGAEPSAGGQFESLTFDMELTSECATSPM

CC(C)[C@@H](C(=O)O[C@@H](C#N)c1cccc(Oc2ccccc2)c1)c1ccc(Cl)cc1
inactive: [1] | [2] | [3] | [5] | [6] | [7] | [8] | [9] | [10] | [11] | [12] | [13] | [14] | [16] | [17] | [18] | [19] | [20]
active: [4] 9.57 µM | [15] 0.678 µM

Nc1ccc([N+](=O)[O-])cc1N
inactive: [1] | [2] | [3] | [4] | [5] | [6] | [7] | [8] | [9] | [10] | [11] | [12] | [13] | [14] | [15] | [16] | [17] | [18] | [19] | [20]

C[C@]12CC[C@H](O)C[C@H]1CC[C@@H]1[C@@H]2C[C@@H](O)[C@]2(C)[C@@H](C3=CC(=O)OC3)CC[C@]12O
active: [1] 3.11 µM | [2] 2.8 µM | [3] 0.72 µM | [5] 0.865 µM | [7] 2.68 µM | [9] 8.76 µM | [11] 8.56 µM | [12] 7.98 µM | [15] 1.87 µM | [17] 1.28 µM | [18] 1.74 µM
inactive: [4] | [6] | [8] | [10] | [13] | [14] | [16] | [19] | [20]

CC(C)C(=O)Cl
inactive: [1] | [2] | [3] | [4] | [5] | [6] | [7] | [8] | [9] | [10] | [11] | [12] | [13] | [14] | [15] | [16] | [17] | [18] | [19] | [20]

C=CCO
inactive: [1] | [2] | [3] | [4] | [5] | [6] | [7] | [8] | [9] | [10] | [11] | [12] | [13] | [14] | [15] | [16] | [17] | [18] | [19] | [20]

CNC(=N[N+](=O)[O-])NCC1CCOC1 (stereo not given)
inactive: [1] | [2] | [3] | [4] | [5] | [6] | [7] | [8] | [9] | [10] | [11] | [12] | [13] | [14] | [15] | [16] | [17] | [18] | [19] | [20]

CCCCOC(=O)CCC(=O)OCCCC
inactive: [1] | [2] | [3] | [4] | [5] | [6] | [7] | [8] | [9] | [10] | [11] | [12] | [13] | [14] | [15] | [16] | [17] | [18] | [19] | [20]

Source: PubChem BioAssay (EPA / NIEHS)
